Measured values reported in ChEMBL document CHEMBL1961873, “Compounds: GSK PKIS; Assays: Nanosyn kinase panel” (2012).

What was measured:
[1] = molecular target: Tyrosine-protein kinase SYK (Homo sapiens) (UniProt P43405); conditions: at 1 µM
[2] = molecular target: T1, Tyrosine-protein kinase Tec (Homo sapiens) (UniProt P42680); conditions: at 0.1 µM
T1 sequence (whole entry): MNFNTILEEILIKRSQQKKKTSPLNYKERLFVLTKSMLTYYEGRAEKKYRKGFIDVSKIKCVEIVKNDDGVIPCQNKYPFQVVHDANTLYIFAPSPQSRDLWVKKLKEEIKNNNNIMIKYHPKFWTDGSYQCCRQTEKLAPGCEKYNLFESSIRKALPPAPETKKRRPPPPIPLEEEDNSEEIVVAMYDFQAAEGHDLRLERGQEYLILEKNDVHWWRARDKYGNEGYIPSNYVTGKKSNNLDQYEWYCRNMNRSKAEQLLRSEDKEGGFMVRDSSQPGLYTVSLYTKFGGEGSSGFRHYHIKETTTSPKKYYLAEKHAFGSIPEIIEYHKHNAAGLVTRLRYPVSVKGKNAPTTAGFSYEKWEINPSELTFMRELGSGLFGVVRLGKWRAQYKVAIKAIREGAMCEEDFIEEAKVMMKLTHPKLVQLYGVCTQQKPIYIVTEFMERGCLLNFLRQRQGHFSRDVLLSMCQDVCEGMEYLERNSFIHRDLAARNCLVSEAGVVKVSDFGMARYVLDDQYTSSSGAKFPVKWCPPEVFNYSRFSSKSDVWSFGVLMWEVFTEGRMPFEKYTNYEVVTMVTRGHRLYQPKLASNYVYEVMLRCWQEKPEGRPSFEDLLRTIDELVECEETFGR

[3] = molecular target: T1, Tyrosine-protein kinase Tec (Homo sapiens); conditions: at 1 µM
[4] = molecular target: Angiopoietin-1 receptor (Homo sapiens) (UniProt Q02763); conditions: at 0.1 µM
Angiopoietin-1 receptor (Homo sapiens), sequence (Q02763 whole entry): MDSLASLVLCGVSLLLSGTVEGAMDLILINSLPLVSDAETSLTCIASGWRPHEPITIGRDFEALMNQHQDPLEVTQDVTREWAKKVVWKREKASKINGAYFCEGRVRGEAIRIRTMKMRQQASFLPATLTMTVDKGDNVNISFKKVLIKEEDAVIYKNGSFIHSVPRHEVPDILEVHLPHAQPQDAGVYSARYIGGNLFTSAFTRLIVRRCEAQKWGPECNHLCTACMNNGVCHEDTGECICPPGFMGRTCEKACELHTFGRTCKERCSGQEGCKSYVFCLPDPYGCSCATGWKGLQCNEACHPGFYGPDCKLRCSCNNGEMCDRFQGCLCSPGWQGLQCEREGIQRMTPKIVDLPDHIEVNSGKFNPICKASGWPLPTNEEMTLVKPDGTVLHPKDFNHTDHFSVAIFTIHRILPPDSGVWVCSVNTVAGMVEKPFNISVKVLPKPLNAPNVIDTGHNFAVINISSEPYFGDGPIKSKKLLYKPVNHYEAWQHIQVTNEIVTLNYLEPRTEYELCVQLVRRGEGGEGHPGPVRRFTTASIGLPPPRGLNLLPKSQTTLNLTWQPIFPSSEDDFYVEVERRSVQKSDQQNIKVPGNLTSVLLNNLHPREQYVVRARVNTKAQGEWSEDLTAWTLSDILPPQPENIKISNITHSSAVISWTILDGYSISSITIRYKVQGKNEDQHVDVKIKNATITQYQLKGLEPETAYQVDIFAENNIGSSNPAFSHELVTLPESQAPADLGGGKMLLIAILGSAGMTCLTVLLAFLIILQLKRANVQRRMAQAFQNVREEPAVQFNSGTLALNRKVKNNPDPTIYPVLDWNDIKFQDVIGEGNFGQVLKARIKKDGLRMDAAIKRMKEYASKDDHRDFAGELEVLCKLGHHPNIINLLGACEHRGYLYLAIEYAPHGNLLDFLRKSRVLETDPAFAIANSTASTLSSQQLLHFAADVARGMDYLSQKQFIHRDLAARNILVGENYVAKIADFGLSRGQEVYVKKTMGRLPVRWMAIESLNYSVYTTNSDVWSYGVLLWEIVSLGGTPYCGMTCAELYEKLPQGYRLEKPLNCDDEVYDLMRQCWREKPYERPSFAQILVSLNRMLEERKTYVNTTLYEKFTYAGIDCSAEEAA

[5] = molecular target: Angiopoietin-1 receptor (Homo sapiens) (UniProt Q02763); conditions: at 1 µM
[6] = molecular target: T2, Non-receptor tyrosine-protein kinase TNK1 (Homo sapiens) (UniProt Q13470); conditions: at 0.1 µM
T2 sequence (whole entry): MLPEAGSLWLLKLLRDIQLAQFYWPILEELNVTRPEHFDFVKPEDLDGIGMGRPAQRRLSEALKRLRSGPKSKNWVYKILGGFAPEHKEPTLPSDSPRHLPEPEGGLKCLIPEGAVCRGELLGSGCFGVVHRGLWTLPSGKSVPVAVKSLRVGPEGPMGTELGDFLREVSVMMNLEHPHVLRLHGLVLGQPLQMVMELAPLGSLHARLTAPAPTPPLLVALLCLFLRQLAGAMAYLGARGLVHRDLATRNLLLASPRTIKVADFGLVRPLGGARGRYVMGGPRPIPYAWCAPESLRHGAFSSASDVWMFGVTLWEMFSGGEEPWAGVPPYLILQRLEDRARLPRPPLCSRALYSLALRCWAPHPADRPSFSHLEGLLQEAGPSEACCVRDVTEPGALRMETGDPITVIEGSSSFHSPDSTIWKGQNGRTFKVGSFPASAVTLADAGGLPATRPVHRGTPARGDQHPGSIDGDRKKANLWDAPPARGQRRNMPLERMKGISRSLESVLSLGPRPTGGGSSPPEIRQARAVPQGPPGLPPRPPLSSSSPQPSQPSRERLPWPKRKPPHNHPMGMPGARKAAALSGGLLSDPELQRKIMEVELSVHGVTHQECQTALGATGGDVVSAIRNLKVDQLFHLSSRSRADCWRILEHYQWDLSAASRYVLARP

[7] = molecular target: T2, Non-receptor tyrosine-protein kinase TNK1 (Homo sapiens); conditions: at 1 µM
[8] = molecular target: Activated CDC42 kinase 1 (Homo sapiens) (UniProt Q07912); conditions: at 0.1 µM
Activated CDC42 kinase 1 (Homo sapiens), sequence (Q07912 whole entry, looked up): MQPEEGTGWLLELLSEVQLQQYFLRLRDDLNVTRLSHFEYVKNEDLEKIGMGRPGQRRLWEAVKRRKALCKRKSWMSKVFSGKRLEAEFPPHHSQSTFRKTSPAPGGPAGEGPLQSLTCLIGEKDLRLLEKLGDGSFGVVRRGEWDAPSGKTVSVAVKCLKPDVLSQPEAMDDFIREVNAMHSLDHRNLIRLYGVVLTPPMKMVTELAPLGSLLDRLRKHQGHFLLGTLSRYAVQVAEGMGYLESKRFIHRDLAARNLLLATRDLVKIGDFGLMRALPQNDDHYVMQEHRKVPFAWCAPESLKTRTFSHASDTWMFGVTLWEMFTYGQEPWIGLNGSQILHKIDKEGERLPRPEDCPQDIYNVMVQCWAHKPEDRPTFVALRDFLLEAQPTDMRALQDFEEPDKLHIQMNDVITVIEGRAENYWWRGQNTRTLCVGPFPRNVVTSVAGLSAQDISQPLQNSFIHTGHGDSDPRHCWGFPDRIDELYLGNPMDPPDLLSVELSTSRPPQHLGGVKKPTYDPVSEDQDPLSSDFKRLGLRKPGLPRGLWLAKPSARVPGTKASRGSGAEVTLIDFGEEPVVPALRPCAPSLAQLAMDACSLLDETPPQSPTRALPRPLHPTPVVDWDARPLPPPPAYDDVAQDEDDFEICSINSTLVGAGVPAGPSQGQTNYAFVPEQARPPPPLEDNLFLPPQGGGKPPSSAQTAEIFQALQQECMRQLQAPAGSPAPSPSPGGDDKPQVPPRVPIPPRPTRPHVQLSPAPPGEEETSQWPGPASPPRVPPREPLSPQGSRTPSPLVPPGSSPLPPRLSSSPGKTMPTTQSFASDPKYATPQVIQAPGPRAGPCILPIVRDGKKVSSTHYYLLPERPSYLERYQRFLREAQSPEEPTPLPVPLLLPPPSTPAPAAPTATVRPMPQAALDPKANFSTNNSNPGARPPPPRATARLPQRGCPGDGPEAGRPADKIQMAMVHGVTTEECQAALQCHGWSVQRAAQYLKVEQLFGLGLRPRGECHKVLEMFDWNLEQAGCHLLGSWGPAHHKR

[9] = molecular target: Activated CDC42 kinase 1 (Homo sapiens) (UniProt Q07912); conditions: at 1 µM
[10] = molecular target: High affinity nerve growth factor receptor (Homo sapiens) (UniProt P04629); conditions: at 0.1 µM
[11] = molecular target: High affinity nerve growth factor receptor (Homo sapiens) (UniProt P04629); conditions: at 1 µM
[12] = molecular target: BDNF/NT-3 growth factors receptor (Homo sapiens) (UniProt Q16620); conditions: at 0.1 µM
BDNF/NT-3 growth factors receptor (Homo sapiens), sequence (Q16620 32-822 limits assumed): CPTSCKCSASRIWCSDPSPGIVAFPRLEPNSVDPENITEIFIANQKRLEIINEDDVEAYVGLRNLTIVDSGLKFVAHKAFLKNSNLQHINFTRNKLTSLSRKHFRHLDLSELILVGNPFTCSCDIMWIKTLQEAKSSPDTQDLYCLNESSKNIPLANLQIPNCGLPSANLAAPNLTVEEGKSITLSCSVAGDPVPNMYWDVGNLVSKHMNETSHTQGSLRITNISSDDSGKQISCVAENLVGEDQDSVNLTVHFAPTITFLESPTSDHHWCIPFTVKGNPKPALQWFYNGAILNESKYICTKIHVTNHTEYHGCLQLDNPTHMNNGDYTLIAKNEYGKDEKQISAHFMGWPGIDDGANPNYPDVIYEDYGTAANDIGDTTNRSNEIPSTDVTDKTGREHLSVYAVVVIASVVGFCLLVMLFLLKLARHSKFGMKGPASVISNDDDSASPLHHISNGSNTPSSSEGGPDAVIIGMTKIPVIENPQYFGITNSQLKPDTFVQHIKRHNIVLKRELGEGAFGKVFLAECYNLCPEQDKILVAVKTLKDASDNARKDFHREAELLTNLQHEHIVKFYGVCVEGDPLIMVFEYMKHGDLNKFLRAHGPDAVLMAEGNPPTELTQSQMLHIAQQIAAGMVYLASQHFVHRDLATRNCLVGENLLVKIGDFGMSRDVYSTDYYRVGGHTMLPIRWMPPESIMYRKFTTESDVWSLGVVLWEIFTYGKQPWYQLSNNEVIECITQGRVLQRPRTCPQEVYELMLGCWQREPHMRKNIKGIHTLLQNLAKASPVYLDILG

[13] = molecular target: BDNF/NT-3 growth factors receptor (Homo sapiens) (UniProt Q16620); conditions: at 1 µM
[14] = molecular target: NT-3 growth factor receptor (Homo sapiens) (UniProt Q16288); conditions: at 0.1 µM
NT-3 growth factor receptor (Homo sapiens), sequence (Q16288 32-839 limits assumed): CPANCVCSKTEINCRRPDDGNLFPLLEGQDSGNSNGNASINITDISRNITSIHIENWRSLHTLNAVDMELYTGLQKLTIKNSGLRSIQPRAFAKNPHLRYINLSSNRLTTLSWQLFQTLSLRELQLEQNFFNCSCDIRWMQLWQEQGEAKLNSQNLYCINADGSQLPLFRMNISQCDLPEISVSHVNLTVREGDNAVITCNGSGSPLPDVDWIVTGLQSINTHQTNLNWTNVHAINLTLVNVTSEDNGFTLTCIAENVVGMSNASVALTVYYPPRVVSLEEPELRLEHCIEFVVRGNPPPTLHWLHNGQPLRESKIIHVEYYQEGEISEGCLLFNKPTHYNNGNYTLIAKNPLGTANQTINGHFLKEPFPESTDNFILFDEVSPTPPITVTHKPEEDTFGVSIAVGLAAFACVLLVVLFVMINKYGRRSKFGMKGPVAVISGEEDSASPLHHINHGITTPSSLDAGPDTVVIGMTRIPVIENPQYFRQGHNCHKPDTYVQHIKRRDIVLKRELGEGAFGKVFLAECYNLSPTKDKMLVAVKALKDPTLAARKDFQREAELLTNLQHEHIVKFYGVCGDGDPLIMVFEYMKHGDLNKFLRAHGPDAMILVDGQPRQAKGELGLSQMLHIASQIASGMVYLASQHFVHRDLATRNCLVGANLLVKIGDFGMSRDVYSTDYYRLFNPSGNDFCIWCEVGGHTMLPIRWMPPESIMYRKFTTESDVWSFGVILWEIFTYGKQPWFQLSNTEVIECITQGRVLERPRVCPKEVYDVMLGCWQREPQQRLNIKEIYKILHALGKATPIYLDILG

[15] = molecular target: NT-3 growth factor receptor (Homo sapiens) (UniProt Q16288); conditions: at 1 µM
[16] = molecular target: T3, Tyrosine-protein kinase TXK (Homo sapiens) (UniProt P42681); conditions: at 0.1 µM
T3 sequence (whole entry): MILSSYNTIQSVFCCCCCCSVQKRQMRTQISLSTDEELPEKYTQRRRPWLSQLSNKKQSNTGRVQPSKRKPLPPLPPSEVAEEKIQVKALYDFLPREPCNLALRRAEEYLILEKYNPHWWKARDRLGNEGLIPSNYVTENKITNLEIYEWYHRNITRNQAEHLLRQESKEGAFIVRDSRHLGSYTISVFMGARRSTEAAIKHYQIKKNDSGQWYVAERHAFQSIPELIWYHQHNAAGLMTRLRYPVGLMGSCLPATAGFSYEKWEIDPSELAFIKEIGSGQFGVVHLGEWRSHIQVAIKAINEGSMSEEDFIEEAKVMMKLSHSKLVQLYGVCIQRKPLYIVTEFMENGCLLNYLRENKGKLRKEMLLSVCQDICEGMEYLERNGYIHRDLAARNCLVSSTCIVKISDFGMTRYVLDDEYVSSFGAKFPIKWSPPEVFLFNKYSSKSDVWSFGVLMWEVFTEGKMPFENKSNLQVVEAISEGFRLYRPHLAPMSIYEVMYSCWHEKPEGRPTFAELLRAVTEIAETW

[17] = molecular target: T3, Tyrosine-protein kinase TXK (Homo sapiens); conditions: at 1 µM
[18] = molecular target: Non-receptor tyrosine-protein kinase TYK2 (Homo sapiens) (UniProt P29597); conditions: at 0.1 µM;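 note: each value is a mean of the inhibition readings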
Non-receptor tyrosine-protein kinase TYK2 (Homo sapiens), sequence (P29597 whole entry): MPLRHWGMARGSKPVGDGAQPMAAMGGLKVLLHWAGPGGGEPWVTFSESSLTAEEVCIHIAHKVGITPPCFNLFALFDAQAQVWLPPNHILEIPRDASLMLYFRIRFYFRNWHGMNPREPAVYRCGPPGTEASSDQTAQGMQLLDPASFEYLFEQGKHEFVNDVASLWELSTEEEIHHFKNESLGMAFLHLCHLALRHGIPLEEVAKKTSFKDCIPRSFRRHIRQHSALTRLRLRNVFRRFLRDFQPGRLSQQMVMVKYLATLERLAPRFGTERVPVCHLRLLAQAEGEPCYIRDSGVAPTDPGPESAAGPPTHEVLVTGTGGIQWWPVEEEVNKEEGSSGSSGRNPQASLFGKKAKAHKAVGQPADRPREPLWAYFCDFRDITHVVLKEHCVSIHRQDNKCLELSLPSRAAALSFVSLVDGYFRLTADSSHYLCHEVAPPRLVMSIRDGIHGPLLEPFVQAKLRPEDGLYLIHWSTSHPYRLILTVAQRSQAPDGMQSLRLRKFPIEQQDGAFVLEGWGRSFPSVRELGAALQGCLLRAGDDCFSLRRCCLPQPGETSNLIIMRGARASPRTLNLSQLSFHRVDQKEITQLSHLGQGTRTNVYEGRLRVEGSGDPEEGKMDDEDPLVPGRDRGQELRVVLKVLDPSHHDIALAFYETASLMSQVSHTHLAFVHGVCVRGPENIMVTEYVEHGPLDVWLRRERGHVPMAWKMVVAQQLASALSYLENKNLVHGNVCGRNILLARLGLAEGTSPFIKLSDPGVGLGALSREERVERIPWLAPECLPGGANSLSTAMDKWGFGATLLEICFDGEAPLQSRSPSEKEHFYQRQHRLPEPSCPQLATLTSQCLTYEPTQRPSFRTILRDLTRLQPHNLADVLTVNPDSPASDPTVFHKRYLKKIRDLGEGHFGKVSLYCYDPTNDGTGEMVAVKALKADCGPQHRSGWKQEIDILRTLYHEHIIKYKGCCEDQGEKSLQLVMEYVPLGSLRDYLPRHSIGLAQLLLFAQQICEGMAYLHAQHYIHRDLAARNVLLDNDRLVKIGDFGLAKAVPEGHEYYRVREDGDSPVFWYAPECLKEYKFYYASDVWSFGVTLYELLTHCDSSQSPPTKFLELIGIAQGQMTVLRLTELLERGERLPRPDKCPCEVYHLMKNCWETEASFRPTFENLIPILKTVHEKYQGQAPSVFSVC

[19] = molecular target: T4, Dual specificity protein kinase TTK (Homo sapiens) (UniProt P33981); conditions: at 1 µM;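 note: reported figures are mean TTK inhibition at 1 µM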
T4 sequence (whole entry): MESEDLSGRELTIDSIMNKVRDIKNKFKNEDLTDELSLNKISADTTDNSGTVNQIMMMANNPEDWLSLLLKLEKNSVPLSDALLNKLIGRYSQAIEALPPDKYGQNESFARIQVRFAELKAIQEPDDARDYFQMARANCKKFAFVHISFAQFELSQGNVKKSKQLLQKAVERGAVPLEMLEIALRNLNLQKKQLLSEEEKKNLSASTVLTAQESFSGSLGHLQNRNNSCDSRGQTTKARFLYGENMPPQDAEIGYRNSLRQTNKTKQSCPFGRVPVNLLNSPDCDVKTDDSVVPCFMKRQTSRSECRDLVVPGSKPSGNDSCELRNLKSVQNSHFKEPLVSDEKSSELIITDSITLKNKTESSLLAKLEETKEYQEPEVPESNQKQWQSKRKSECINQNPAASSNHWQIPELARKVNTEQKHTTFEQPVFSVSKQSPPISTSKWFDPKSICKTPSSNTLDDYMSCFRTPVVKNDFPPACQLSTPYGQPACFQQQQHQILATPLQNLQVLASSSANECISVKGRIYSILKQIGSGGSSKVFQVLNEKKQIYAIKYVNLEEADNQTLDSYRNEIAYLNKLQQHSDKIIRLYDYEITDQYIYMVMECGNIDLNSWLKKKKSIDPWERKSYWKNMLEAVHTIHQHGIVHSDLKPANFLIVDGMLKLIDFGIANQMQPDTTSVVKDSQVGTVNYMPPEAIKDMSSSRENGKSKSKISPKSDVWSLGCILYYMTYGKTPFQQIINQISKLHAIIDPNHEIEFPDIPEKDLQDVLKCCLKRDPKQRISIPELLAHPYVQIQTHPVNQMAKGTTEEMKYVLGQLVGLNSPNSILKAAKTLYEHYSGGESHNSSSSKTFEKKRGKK

[20] = molecular target: T5, Aurora kinase A (Homo sapiens) (UniProt O14965); conditions: at 0.1 µM;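 note: each reported value is a mean percent inhibition of Aurora-A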
T5 sequence (whole entry): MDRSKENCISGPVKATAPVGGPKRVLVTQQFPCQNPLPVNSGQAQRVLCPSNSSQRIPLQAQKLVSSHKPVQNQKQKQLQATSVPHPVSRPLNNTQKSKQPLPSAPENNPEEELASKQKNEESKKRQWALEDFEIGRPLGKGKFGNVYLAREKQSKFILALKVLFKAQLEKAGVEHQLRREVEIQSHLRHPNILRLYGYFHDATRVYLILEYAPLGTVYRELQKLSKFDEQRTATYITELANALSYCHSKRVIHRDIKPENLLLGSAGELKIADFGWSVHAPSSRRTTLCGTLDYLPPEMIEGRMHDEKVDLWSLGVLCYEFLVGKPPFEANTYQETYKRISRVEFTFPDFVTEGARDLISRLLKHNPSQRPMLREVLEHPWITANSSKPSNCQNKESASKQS

Row | SMILES | inhibition [1] | inhibition [2] | inhibition [3] | inhibition [4] | inhibition [5] | inhibition [6] | inhibition [7] | inhibition [8] | inhibition [9] | inhibition [10] | inhibition [11] | inhibition [12] | inhibition [13] | inhibition [14] | inhibition [15] | inhibition [16] | inhibition [17] | inhibition [18] | inhibition [19] | inhibition [20]
1 | CS(=O)(=O)Nc1cccc(-c2ccc3c(NC(=O)C4CC4)n[nH]c3c2)c1 | 0.89% | 2.55% | 3.97% | 1.52% | 7.04% | 2.45% | -6.75% | -0.85% | -2.06% | -1.92% | 2.02% | 0.05% | 0.23% | -0.22% | 5.08% | -1.12% | 2.67% | 0.85% | 5.01% | 2.68%
2 | Oc1cccc(-c2nc(-c3ccccc3)[nH]c2-c2ccncc2)c1 | 1.53% | 5.02% | 9.92% | 3.23% | 15.7% | 3.62% | 12.3% | 1.47% | 2.85% | 3.43% | 5.31% | 3.82% | 5.72% | 4.99% | 7.3% | 3.28% | 13.8% | -1.97% | 12.4% | 2.96%
3 | FC(F)(F)c1ccc(-c2nn3ncccc3c2-c2ccnc(Nc3ccc4c(c3)OCCO4)n2)cc1 | 0.25% | 3.97% | 5.21% | 9.11% | 33.8% | 6.18% | 22.2% | 6.74% | 8.14% | -1.21% | 0.14% | 1.21% | 3.15% | 1.88% | 4.32% | 6.36% | 4.7% | 3.04% | 2.98% | -2.66%
4 | COc1cccc(-n2nc(C)c3c(N/N=C(\C)c4ccncc4)ncnc32)c1 | 2.38% | 1.82% | 3.53% | 0.73% | 2.25% | -1.41% | 0.13% | -0.22% | 0.84% | 0.99% | 2.57% | -1.2% | 0.69% | -2.28% | -0.38% | 3.18% | 2.67% | 0.67% | 2.24% | 1.27%
5 | NS(=O)(=O)c1ccc(NC=C2C(=O)Nc3ccc4ncsc4c32)cc1 | 3.68% | 5.73% | 22.4% | 1.88% | 19.6% | 15.6% | 53.1% | 1.41% | 9.93% | 15.9% | 68.8% | 31.8% | 80.2% | 35.6% | 84.6% | 4.55% | 17.2% | 11% | 75.5% | 34.6%
6 | c1ccc(Cc2nc3ccc(Nc4ncnc5ccccc45)cc3[nH]2)cc1 | -0.79% | 4.4% | 8.08% | 2.5% | 5.58% | 1.92% | 11.4% | 1.45% | 3.26% | 2.77% | 0.18% | 2.44% | 3.35% | -0.16% | 2.9% | 2.03% | 4.47% | -9.76% | 19% | 2.6%
